Source: PubChem BioAssay AID720650 (Broad Institute, 2013)
Unmarked numbers belong to inactive results. Active and inactive are the calls of the source. How the calls were made is not given here.

Assay: Biochemical counterscreen for C difficile toxins, absence of UDPG, inhibitor dose response (AID 720650)
Conditions: series mostly up to 19.5 µM; activity change, negative = inhibition: at the top concentration

| SMILES | AC50 | activity change, negative = inhibition |
| --- | --- | --- |
| C[C@H](CO)N1C[C@H](C)[C@@H](CN(C)C(=O)Nc2ccc(C(F)(F)F)cc2)Oc2c(NS(=O)(=O)c3ccccc3)cccc2C1=O | > 39 µM |  |
| COc1ccc(C)cc1NC(=O)C(OC(=O)C1=NNC(=O)CC1)c1ccccc1 (configuration not stated) |  | 1.41% |
| O=C(Nc1ccc(N2CCOCC2)c(Cl)c1)c1ccc2c(c1)OCCO2 |  | -12.3% |
| COc1ccc(CNCCc2ccc3c(c2)OCO3)cc1Br |  | 3.39% |
| COc1ccc(C(=O)Nc2ccccc2C(=O)O)cc1Cl | > 39 µM |  |
| CCOc1ccc(/C=N/n2nnnc2N)cc1O |  | 5.99% |
| C[C@H](NC(=O)c1cc2c(cn1)[nH]c1ccccc12)C(=O)O |  | -1.98% |
| S=C(NCCc1ccccc1)Nc1ncccn1 |  | -8.54% |
| COc1cccc(C(=O)COC(=O)c2ccc(NC(=O)c3ccccc3)cc2)c1 |  | 0.123% |
| CN(C)CCNc1cccc2sc3ccc(O)cc3c(=O)c12 | 4.36 µM (active) |  |
| CCc1ccc(NC(=O)c2cc(C)on2)cc1 |  | -14.7% |
| O=C(COC(=O)c1ccc(F)cc1F)c1ccc[nH]1 |  | -3.4% |
| O=C(COc1ccc(/C=N/NC(=O)c2ccc(O)cc2)cc1)Nc1cccc([N+](=O)[O-])c1 |  | -5.22% |
| COc1ccc(C(=O)Nc2cc(Cl)ccc2C(=O)O)cc1 | 10.4 µM (active) |  |
| Cc1cccc(/C=C/c2onc(C)c2S(=O)(=O)N2CCC(C(=O)N3CCC(C)CC3)CC2)c1 |  | -4.09% |
| O=C(Nc1nnc(C(F)(F)F)s1)c1ccc(Br)s1 | 8.05 µM (active) |  |
| Nc1ccc(C(=O)c2ccc3c(c2)OCCO3)cc1N | 11.9 µM (active) |  |
